# Reference: PubChem BioAssay
# “And” between values parts separate entries of the source, which are not always exact repeats. Equal entries are not always repeated. The source made the active and inactive calls.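 How the source made its calls, unless noted: active means normalized viability below 100% at a tested concentration; inactive means the rest.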
# Legend:
# [1] = viability loss with induced miR-34 in A549 – imaging, A549 dox-inducible miR-34, nuclei and caspase counts, primary screen (AID 1347080;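 active means compounds whose cell count with miR-34 switched on is under 0.7 times the count with it off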); settings: A549 miR-34 inducible, Hoechst nuclei count, 48 h
# [2] = MELAS cybrid and Rieske KO viability enhancers – cell-based, MELAS cybrids, Rieske KO mouse fibroblasts, CellTiter-Glo, primary screen (AID 1508586;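 active means mean z-score across replicates of 1.96 or higher in either the MELAS or the Rieske mutant cell line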;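 further: z relative to plate mean and SD of compound and empty wells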); settings: low glucose
# [3] = galactose survival enhancers in mitochondrial complex I cybrids – cell-based, galactose medium, ATP luminescence, primary screen (AID 1645843;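 active means z-score of at least 1.8 in each of two replicates, scored against plate mean and spread of sample wells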;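 further: positive z means more ATP and so rescue of galactose-driven cybrid death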); settings: complex I mutant cybrid cells, 72 h, stronger effect = higher value
# [4] = P. berghei load reduction in hepatocytes – cell-based, HepG2, luciferase luminescence, HepG2 viability, primary screen (AID 624349; in the data active means parasite load remaining mostly below about 12%, no sharp cut-off; inactive means mostly above about 10%;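 further: 100% = mean of DMSO negative control wells on the same plate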); settings: P. berghei liver stage in HepG2, luciferase luminescence, concentration not given here; parasite load remaining: stronger effect = lower value; viability: measured here: HepG2 viability without parasites
# [5] = molecular target: NAD(+) hydrolase SARM1 (Homo sapiens) (UniProt Q6SZW1); experiment: blocking NAD cleavage by SARM1 SAM-TIR – cell lysate, NAD-Glo luminescence (AID 1508614;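 active means compound whose remaining NAD level is above about 45 nM, limit read from the data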); settings: SAM-TIR HEK293T lysate NADase, at 1 µM, stronger effect = higher value
# [6] = drug combination growth inhibition, ovarian cancer – cell-based, oncology-focused library, rucaparib conditional, profiling panel (AID 1508598); settings: patient-derived ovarian cancer cells, CellTiter-Glo viability, 144 h, stronger effect = lower value
# [7] = stronger effect = lower value, cell number ratio, induced over uninduced
# [8] = measured here: relative caspase fold change +Dox/-Dox
# [9] = measured here: total cells with miR-34 induction, stronger effect = lower value
# [10] = measured here: total cells without miR-34 induction
# [11] = MELAS cybrid survival, CellTiter-Glo 48 h, stronger effect = higher value
# [12] = Rieske KO mouse fibroblast survival, CellTiter-Glo 72 h
# Sequence of NAD(+) hydrolase SARM1 (Homo sapiens) (Q6SZW1 whole entry, looked up): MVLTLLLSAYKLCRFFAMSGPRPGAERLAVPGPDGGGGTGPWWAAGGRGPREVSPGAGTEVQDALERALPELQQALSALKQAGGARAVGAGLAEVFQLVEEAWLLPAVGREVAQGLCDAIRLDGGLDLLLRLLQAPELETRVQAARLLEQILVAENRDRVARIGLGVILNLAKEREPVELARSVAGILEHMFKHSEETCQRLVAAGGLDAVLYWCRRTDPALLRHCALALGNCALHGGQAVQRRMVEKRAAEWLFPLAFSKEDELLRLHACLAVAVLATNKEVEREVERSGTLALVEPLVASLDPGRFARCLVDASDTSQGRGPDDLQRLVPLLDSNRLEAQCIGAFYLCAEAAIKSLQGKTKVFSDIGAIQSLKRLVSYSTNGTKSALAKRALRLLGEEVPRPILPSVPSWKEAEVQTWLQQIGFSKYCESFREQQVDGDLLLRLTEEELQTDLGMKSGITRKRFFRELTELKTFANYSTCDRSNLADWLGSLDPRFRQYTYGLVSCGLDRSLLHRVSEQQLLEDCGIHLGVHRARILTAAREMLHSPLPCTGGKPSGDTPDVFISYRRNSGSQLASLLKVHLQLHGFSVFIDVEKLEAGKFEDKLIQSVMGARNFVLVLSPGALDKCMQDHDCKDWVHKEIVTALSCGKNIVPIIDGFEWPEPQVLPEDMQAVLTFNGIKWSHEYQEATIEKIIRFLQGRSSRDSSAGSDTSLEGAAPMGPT
structure (smiles),measurement,setting,value
CCOc1ccc(C=C2NCCc3cc(OCC)c(OCC)cc32)cc1OCC,fold change,[1]; [7],0.846 (inactive)
same,fold change,[1]; [8],0.801
same,cell count,[1]; [9],4950
same,cell count,[1]; [10],5850
same,z-score,[2]; [11],-1.41 (inactive)
same,z-score,[2]; [12],-0.0245
same,z-score,[3],-2.65 (inactive)
COc1ccc(-c2cc(-n3cccn3)ncn2)c(-n2cccn2)c1,fold change,[1]; [7],0.922 (inactive)
same,fold change,[1]; [8],1.07
same,cell count,[1]; [9],8340
same,cell count,[1]; [10],9050
same,z-score,[2]; [11],-0.554 (inactive)
same,z-score,[2]; [12],0.208
same,z-score,[3],-0.595 (inactive)
NC[C@H]1O[C@H](O[C@H]2[C@H](O)[C@@H](O[C@H]3O[C@H](CO)[C@@H](O)[C@H](N)[C@H]3O)[C@H](N)C[C@@H]2N)[C@H](O)[C@@H](O)[C@@H]1O,parasite load remaining,[4],178% (inactive)
same,viability,[4],108%
same,fold change,[1]; [7],0.854 (inactive)
same,fold change,[1]; [8],1.26
same,cell count,[1]; [9],8420
same,cell count,[1]; [10],9860
same,z-score,[2]; [11],-0.387 (inactive)
same,z-score,[2]; [12],-0.145
same,remaining NAD,[5],10 nM (inactive)
Cc1nn(C)cc1-c1ccnc(NCc2nc(-c3ccccc3)no2)n1,fold change,[1]; [7],0.84 (inactive)
same,fold change,[1]; [8],1.25
same,cell count,[1]; [9],7970
same,cell count,[1]; [10],9490
same,z-score,[2]; [11],-0.588 (inactive)
same,z-score,[2]; [12],1.31
same,z-score,[3],0.09 (inactive)
CC(C)[N+]1(C)[C@@H]2CC[C@H]1CC(OC(=O)C(CO)c1ccccc1)C2 (some centres undefined),parasite load remaining,[4],74.8% (inactive)
same,viability,[4],106%
same,fold change,[1]; [7],0.879 (inactive)
same,fold change,[1]; [8],1.21
same,cell count,[1]; [9],10100
same,cell count,[1]; [10],11500
same,z-score,[2]; [11],-0.791 (inactive)
same,z-score,[2]; [12],-0.158
same,remaining NAD,[5],10 nM (inactive)
same,z-score,[3],0.555 (inactive)
CC1(C)S[C@@H]2[C@H](NC(=O)[C@H](NC(=O)N3CCNC3=O)c3ccccc3)C(=O)N2[C@H]1C(=O)O,parasite load remaining,[4],109% (inactive)
same,viability,[4],98.7%
same,fold change,[1]; [7],0.917 (inactive)
same,fold change,[1]; [8],1.11
same,cell count,[1]; [9],9220
same,cell count,[1]; [10],10100
same,z-score,[2]; [11],0.409 (inactive)
same,z-score,[2]; [12],-0.381
same,remaining NAD,[5],10 nM (inactive)
C[C@@H]1CCC[C@H](C)N1NC(=O)c1ccc(Cl)c(S(N)(=O)=O)c1,parasite load remaining,[4],123% (inactive) and 80.9% (inactive)
same,viability,[4],112% and 106%
same,fold change,[1]; [7],0.884 (inactive) and 0.878 (inactive)
same,fold change,[1]; [8],1.72 and 1.06
same,cell count,[1]; [9],9180 and 9670
same,cell count,[1]; [10],10400 and 11000
same,z-score,[2]; [11],0.52 (inactive) and -0.675 (inactive)
same,z-score,[2]; [12],-0.0626 and -0.387
same,z-score,[3],0.85 (inactive)
Cc1c(OCC(F)(F)F)ccnc1C[S@@](=O)c1nc2ccccc2[nH]1,fold change,[1]; [7],0.977 (inactive)
same,fold change,[1]; [8],1.03
same,cell count,[1]; [9],7200
same,cell count,[1]; [10],7370
same,z-score,[2]; [11],-0.079 (inactive)
same,z-score,[2]; [12],-0.121
same,remaining NAD,[5],53 nM (active)
CO[C@@]1(NC(=O)C2SC(=C(C(N)=O)C(=O)O)S2)C(=O)N2C(C(=O)O)=C(CSc3nnnn3C)CS[C@@H]21 (some centres undefined),parasite load remaining,[4],165% (inactive) and 73.4% (inactive)
same,viability,[4],107% and 73.9%
same,fold change,[1]; [7],0.873 (inactive)
same,fold change,[1]; [8],1.71
same,cell count,[1]; [9],8700
same,cell count,[1]; [10],9980
same,z-score,[2]; [11],-0.492 (inactive)
same,z-score,[2]; [12],-0.132
same,remaining NAD,[5],10 nM (inactive)
C[C@]12C=CC(=O)C=C1CC[C@@H]1[C@H]2C(=O)C[C@@]2(C)[C@H]1CC[C@@]2(O)C(=O)CO,fold change,[1]; [7],0.899 (inactive)
same,fold change,[1]; [8],0.898
same,cell count,[1]; [9],7790
same,cell count,[1]; [10],8660
same,z-score,[2]; [11],-0.304 (inactive)
same,z-score,[2]; [12],-0.016
same,viability,"[6]; at 0.000305 µM, OCI-C5x cells, with rucaparib 10 µM, 100% = cells with rucaparib alone",112% (inactive)
same,viability,"[6]; at 0.000305 µM, OCI-C5x cells, without rucaparib",111% (inactive)
same,viability,"[6]; at 0.000305 µM, OCI-P5x cells, with rucaparib 20 µM, 100% = cells with rucaparib alone",93.3% (active)
same,viability,"[6]; at 0.000305 µM, OCI-P5x cells, without rucaparib",93.5% (active)
same,viability,"[6]; at 0.00122 µM, OCI-C5x cells, with rucaparib 10 µM, 100% = cells with rucaparib alone",111% (inactive)
same,viability,"[6]; at 0.00122 µM, OCI-C5x cells, without rucaparib",107% (inactive)
same,viability,"[6]; at 0.00122 µM, OCI-P5x cells, with rucaparib 20 µM, 100% = cells with rucaparib alone",95.9% (active)
same,viability,"[6]; at 0.00122 µM, OCI-P5x cells, without rucaparib",93.2% (active)
same,viability,"[6]; at 0.00488 µM, OCI-C5x cells, with rucaparib 10 µM, 100% = cells with rucaparib alone",107% (inactive)
same,viability,"[6]; at 0.00488 µM, OCI-C5x cells, without rucaparib",102% (inactive)
same,viability,"[6]; at 0.00488 µM, OCI-P5x cells, with rucaparib 20 µM, 100% = cells with rucaparib alone",91% (active)
same,viability,"[6]; at 0.00488 µM, OCI-P5x cells, without rucaparib",90.1% (active)
same,viability,"[6]; at 0.0195 µM, OCI-C5x cells, with rucaparib 10 µM, 100% = cells with rucaparib alone",110% (inactive)
same,viability,"[6]; at 0.0195 µM, OCI-C5x cells, without rucaparib",102% (inactive)
same,viability,"[6]; at 0.0195 µM, OCI-P5x cells, with rucaparib 20 µM, 100% = cells with rucaparib alone",88.4% (active)
same,viability,"[6]; at 0.0195 µM, OCI-P5x cells, without rucaparib",84.5% (active)
same,viability,"[6]; at 0.0781 µM, OCI-C5x cells, with rucaparib 10 µM, 100% = cells with rucaparib alone",109% (inactive)
same,viability,"[6]; at 0.0781 µM, OCI-C5x cells, without rucaparib",101% (inactive)
same,viability,"[6]; at 0.0781 µM, OCI-P5x cells, with rucaparib 20 µM, 100% = cells with rucaparib alone",85% (active)
same,viability,"[6]; at 0.0781 µM, OCI-P5x cells, without rucaparib",88.3% (active)
same,viability,"[6]; at 0.313 µM, OCI-C5x cells, with rucaparib 10 µM, 100% = cells with rucaparib alone",120% (inactive)
same,viability,"[6]; at 0.313 µM, OCI-C5x cells, without rucaparib",94.4% (active)
same,viability,"[6]; at 0.313 µM, OCI-P5x cells, with rucaparib 20 µM, 100% = cells with rucaparib alone",85.2% (active)
same,viability,"[6]; at 0.313 µM, OCI-P5x cells, without rucaparib",78.8% (active)
same,viability,"[6]; at 1.25 µM, OCI-C5x cells, with rucaparib 10 µM, 100% = cells with rucaparib alone",111% (inactive)
same,viability,"[6]; at 1.25 µM, OCI-C5x cells, without rucaparib",97.7% (active)
same,viability,"[6]; at 1.25 µM, OCI-P5x cells, with rucaparib 20 µM, 100% = cells with rucaparib alone",85.8% (active)
same,viability,"[6]; at 1.25 µM, OCI-P5x cells, without rucaparib",76.5% (active)
same,viability,"[6]; at 5 µM, OCI-C5x cells, with rucaparib 10 µM, 100% = cells with rucaparib alone",115% (inactive)
same,viability,"[6]; at 5 µM, OCI-C5x cells, without rucaparib",98.1% (active)
same,viability,"[6]; at 5 µM, OCI-P5x cells, with rucaparib 20 µM, 100% = cells with rucaparib alone",75.2% (active)
same,viability,"[6]; at 5 µM, OCI-P5x cells, without rucaparib",77.4% (active)
CCc1nc(NC(=O)NC(c2ccccc2)c2ccccc2)nn1C,fold change,[1]; [7],0.893 (inactive)
same,fold change,[1]; [8],1.04
same,cell count,[1]; [9],6610
same,cell count,[1]; [10],7400
same,z-score,[2]; [11],-0.352 (inactive)
same,z-score,[2]; [12],-0.694
same,z-score,[3],1.48 (inactive)
CC(C)(O/N=C(\C(=O)N[C@@H]1C(=O)N2C(C(=O)[O-])=C(C[n+]3ccccc3)CS[C@H]12)c1csc(N)n1)C(=O)O,parasite load remaining,[4],53.2% (inactive) and 19.3% (inactive)
same,viability,[4],114% and 70%
same,fold change,[1]; [7],0.844 (inactive) and 0.909 (inactive)
same,fold change,[1]; [8],1.51 and 1.02
same,cell count,[1]; [9],8430 and 9490
same,cell count,[1]; [10],9990 and 10400
same,z-score,[2]; [11],-0.0556 (inactive) and 0.494 (inactive)
same,z-score,[2]; [12],-0.289 and -0.00761
same,remaining NAD,[5],10 nM (inactive)
same,z-score,[3],0.025 (inactive)
